This is part of a sample that, as a whole, favours compounds with a hit. Of some 79,000 tested, about 15% had one in any assay. A number with no mark means an inactive call. Active and inactive are the calls of the source. Cut-off read from the data, not from the text of the source: active = growth inhibition above about 70%; inactive = the rest.
Test: NCI Yeast Anticancer Drug Screen. Data for the cln2 rad14 strain (AID 165);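 note: 0% = growth equal to vehicle treated cultures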
Details: S. cerevisiae cln2 rad14 strain, at 5.0 µM (retest, dose inferred, filed as 0.5), active compounds read high
How it was run: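 cln2 rad14 yeast strain; compound exposure; growth inhibition read vs vehicle controls.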

| SMILES | growth inhibition |
| --- | --- |
| CC(CN(C)C)C(=O)/C=C/c1ccc(Cl)c(Cl)c1 (stereo unspecified) | -3% |
| CCCCCCNCCCNc1c2cc(OC)ccc2nc2cccc([N+](=O)[O-])c12 | 77% (active) |
| NC(=S)N1N=C2c3ccccc3CC[C@H]2[C@@H]1c1ccc(Cl)cc1 | 12% |
| C/C(=N/NC(=S)Nc1ccccc1C)c1ccccn1 | 12% |
| O=C1/C(=C/c2ccc(Cl)c(Cl)c2)CNC/C1=C\c1ccc(Cl)c(Cl)c1 | 10% |
| CC(C)OP(=O)(OC(C)C)C(=NCCO)NNc1ccc([N+](=O)[O-])cc1 | 25% |
| N#CCC(=O)N/N=C(\c1ccccc1)C(c1ccccc1)C1(O)C(=O)Nc2c(Cl)ccc(Cl)c21 (stereo unspecified) | 9% |
| CC(C)(CN1CCCCC1)C(=O)CC(SCCS(=O)(=O)O)c1ccccc1 (stereo unspecified) | 72% (active) |
| COC1=CCC23C(=O)C=CC(=O)C2(C1)C(=O)c1ccccc1C3=O (stereo unspecified) | 0% |
| CCCCN(CCCC)c1ccc(N=Nc2ccc(S(=O)(=O)O)cc2)cc1 | 20% |
| c1ccc2nc3c(nc2c1)sc1ccccc13 | -29% |
| O=C1c2ccccc2-c2ccc(N=Cc3ccccc3)cc21 | -2% |
| CNC(=S)N/N=C(/C)CCC/C(C)=N/NC(=S)NC | 21% |
| Nc1ccc(/C=C/c2ccc3cccnc3c2)cc1 | -5% |
| COc1ccc2c3c1OC(C)C31CC(=O)CCC1CC2 (stereo unspecified) | 14% |
| CCOC(=O)Nc1ccc(C)c(NC(=O)OCC)c1 | 11% |
| CCN(CC)CCNc1ccc2nc(C)n3c4ccc(OC)cc4c(=O)c1c23 | 25% |
| C[N+](C)([O-])CCCNc1c2ccccc2nc2cccc([N+](=O)[O-])c12 | 85% (active) |

| SMILES | growth inhibition |
| --- | --- |
| O=C(c1cc(=O)c2ccc(O)cc2o1)c1ccc(Cl)cc1Cl | 13% |
| CCCNC(=O)OCc1c(COC(=O)NCCC)c(-c2ccc(Cl)c(Cl)c2)n2c1CCC2 | 20% |
| O=C(Cc1ccccc1)NN1C(=O)C(Cl)C1c1cc(Br)cc(Br)c1O (stereo unspecified) | 46% |
| CCOC(=O)C(Cc1c2ccccc2cc2ccccc12)(NC(C)=O)C(=O)OCC | 5% |
| O=[N+]([O-])/C=C/c1cc2ccc3ccccc3c2[nH]1 | -6% |
| Fc1ccc(Nc2ccc3ccccc3c2)cc1 | -3% |
| O=S1(=O)CCC2=CC(C(F)(F)F)=CC(C(F)(F)F)=CN21 | 13% |
| O=C(Cc1ccccc1)NNc1nc(NNC(=O)c2ccncc2)nc(Nc2ccc([N+](=O)[O-])cc2)n1 | 42% |
| CCCCS/C(=C(/C#N)C(N)=O)c1cc2c([nH]1)CCCC2 | 8% |
| O=C(O)c1ccccc1C(=O)OC1CCc2ccccc2C1 (stereo unspecified) | -74% |
| CCOC(=O)/C(=C\c1cccc(C)c1)C(C)=O | 5% |
| NC(=S)N/N=C1\c2ccccc2CCC1CCC1(O)CCc2ccccc2C1=O (stereo unspecified) | 18% |
| Cc1cccc2c(Cl)c3cccc(C)c3nc12 | -33% |
| CC(C)OC(=O)NNc1c(Cl)cc(Cl)cc1Cl | 14% |
| Nc1ccc2c(c1)C(=O)c1c(F)cccc1-2 | -55% |
| N#CSCC1COc2ccccc2O1 (stereo unspecified) | -6% |
| Cc1ccc(S(=O)(=O)NC(=O)C2C(=O)CC3(CCCCC3)CC2=O)cc1 | 5% |
| CC1=NN(C(=O)c2ccccc2O)C(=O)/C1=C/c1ccco1 | 28% |

From PubChem BioAssay (NCI)
